Our source for the outcome and AC50 values is PubChem BioAssay (EPA / NIEHS).

Molecules are shown by their SMILES. Calls of active or inactive are those of the source. The calls were made as follows: active = hit-call score of the fitted dose curve at least 0.9, where 1 is the maximum; inactive = score below 0.9.

What all share (conditions): mRNA level, 48 h; actives raise or lower the signal
Read-out in test [1]: DNA damage-inducible transcript 3 (DDIT3), DDIT3 (gene 1649)
In words: LTEA_HepaRG_DDIT3: Life Technologies and Expression Analysis (LTEA) Assay for DNA damage-inducible transcript 3 (DDIT3) using HepaRG (AID 2283488). Summed up: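 Eight-point concentration-response (100 uM highest, half-log dilutions) in HepaRG, 48 h, duplicate wells. Endpoint: qRT-PCR mRNA, normalized (ACTB, GAPDH, POLR2A), bidirectional fitting with DMSO as baseline.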

Read-out in test [2]: Pro-epidermal growth factor (Homo sapiens) (UniProt P01133)
In words: LTEA_HepaRG_EGF: Life Technologies and Expression Analysis (LTEA) Assay for Epidermal growth factor (EGF) using HepaRG (AID 2283489). A digest of the protocol:
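qRT-PCR readout of EGF transcript after 48 h chemical exposure of HepaRG cells; eight concentrations from 100 uM down in half-log steps, duplicate wells, 0.5% DMSO vehicle. Bidirectional curve fitting against DMSO baseline.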

Read-out in test [3]: Early growth response protein 1 (EGR1) transcription factor, EGR1 (gene 1958)
Description: LTEA_HepaRG_EGR1: Life Technologies and Expression Analysis (LTEA) Assay for Early growth response protein 1 (EGR1) transcription factor using HepaRG (AID 2283490). Summed up:
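EGR1 expression change in human HepaRG after 48 h chemical exposure, assessed by housekeeping-normalized qRT-PCR; concentration-response up to 100 uM, fitted in both directions against DMSO controls.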

Read-out in test [4]: Ezrin (EZR), EZR (gene 7430)
In words: LTEA_HepaRG_EZR: Life Technologies and Expression Analysis (LTEA) Assay for Ezrin (EZR) using HepaRG (AID 2283491). Summed up: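 Read-out is EZR transcript level by qRT-PCR, normalized to three housekeeping genes and fitted bidirectionally against the DMSO control. Human HepaRG cells received test chemicals for 48 h at eight half-log concentrations up to 100 uM in 0.5% DMSO.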

Read-out in test [5]: Cytochrome P450 3A7 (Homo sapiens) (UniProt P24462)
Description: LTEA_HepaRG_CYP3A7: Life Technologies and Expression Analysis (LTEA) Assay for CYP3A7 using HepaRG (AID 2283492). Summed up: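 CYP3A7 transcript levels were read by TaqMan qRT-PCR on Fluidigm arrays after 48 h chemical exposure of human HepaRG cells, with housekeeping-gene normalisation. Eight half-log concentrations up to 100 uM in 0.5% DMSO were tested in duplicate.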

Read-out in the next test: CYP3A5 (gene 1577)
In words: LTEA_HepaRG_CYP3A5: Life Technologies and Expression Analysis (LTEA) Assay for CYP3A5 using HepaRG (AID 2283493). Summed up:
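Readout was CYP3A5 mRNA by qRT-PCR. HepaRG cultures were exposed for 48 h in serum-free induction medium to chemicals at up to 100 uM, and responses were fitted in both directions relative to DMSO vehicle.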

Read-out in test [6]: Fatty Acid-Binding Protein 1 (FABP1), FABP1 (gene 2168)
Description: LTEA_HepaRG_FABP1: Life Technologies and Expression Analysis (LTEA) Assay for Fatty Acid-Binding Protein 1 (FABP1) using HepaRG (AID 2283494). Summed up:
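Values reflect bidirectional concentration-response fitting of FABP1 mRNA change against 0.5% DMSO controls. Human HepaRG cultures received eight half-log doses (top 100 uM) for 48 h; expression quantified by TaqMan qRT-PCR with housekeeping-gene normalization.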

Read-out in test [7]: Cytochrome P450 4A22 (Homo sapiens) (UniProt Q5TCH4)
In words: LTEA_HepaRG_CYP4A22: Life Technologies and Expression Analysis (LTEA) Assay for Cytochrome P450 4A22 (CYP4A22) using HepaRG (AID 2283495). Summed up: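 HepaRG, 48 h post-plating -> serum-free induction medium; dosed 48 h, duplicate, 8 conc. (100 uM top, half-log), 0.5% DMSO. Readout: CYP4A22 mRNA by qRT-PCR, ACTB/GAPDH/POLR2A normalization; gain/loss fit relative to DMSO.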

Read-out in test [8]: Cytochrome P450 7A1 (Homo sapiens) (UniProt P22680)
Description: LTEA_HepaRG_CYP7A1: Life Technologies and Expression Analysis (LTEA) Assay for Cytochrome P450 7A1 (CYP7A1) using HepaRG (AID 2283496). Summed up:
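Using 0.5% DMSO as vehicle and baseline, chemicals were tested in duplicate over an 8-point range from 100 uM on HepaRG cells for 48 h; qRT-PCR signals were normalised to ACTB, GAPDH and POLR2A.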

Read-out in test [9]: Glutathione S-Transferase (GSTA2), GSTA2 (gene 2939)
In words: LTEA_HepaRG_GSTA2: Life Technologies and Expression Analysis (LTEA) Assay for Glutathione S-Transferase (GSTA2) using HepaRG (AID 2283497). A digest of the protocol:
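Oxidative-stress marker GSTA2 is quantified by TaqMan qRT-PCR in HepaRG cultures treated 48 h across an eight-point range to 100 uM. Expression is normalized to endogenous controls and compared with 0.5% DMSO vehicle.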

Read-out in test [10]: Glutamate-cysteine ligase catalytic (GCLC), GCLC (gene 2729)
In words: LTEA_HepaRG_GCLC: Life Technologies and Expression Analysis (LTEA) Assay for Glutamate-cysteine ligase catalytic (GCLC) using HepaRG (AID 2283498). A digest of the protocol: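 Oxidative-stress marker GCLC is measured as mRNA change in human HepaRG liver cells after 48 h chemical treatment in 0.5% DMSO, eight concentrations from 100 uM. Activity is fitted bidirectionally against vehicle.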

Read-out in test [11]: growth arrest and DNA damage 45 (GADD45G), GADD45G (gene 10912)
Description: LTEA_HepaRG_GADD45G: Life Technologies and Expression Analysis (LTEA) Assay for growth arrest and DNA damage 45 (GADD45G) using HepaRG (AID 2283499). Summed up:
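HepaRG, 48 h exposure, top 100 uM, half-log 8-point series, 0.5% DMSO vehicle, duplicates. Readout: GADD45G transcript by qRT-PCR (Fluidigm array), housekeeping-normalised (ACTB/GAPDH/POLR2A). Bidirectional curve fit vs DMSO baseline.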

Read-out in test [12]: Glutamate-cysteine ligase regulatory (GCLM), GCLM (gene 2730)
Description: LTEA_HepaRG_GCLM: Life Technologies and Expression Analysis (LTEA) Assay for Glutamate-cysteine ligase regulatory (GCLM) using HepaRG (AID 2283500). A digest of the protocol:
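In this multiplexed HepaRG gene-expression assay, GCLM mRNA change after 48 h treatment (8 concentrations, max 100 uM) was scored against DMSO by bidirectional curve fitting.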

Read-out in test [13]: Heat shock 70 kDa protein 1 (HSPA1A), gene 3303
Description: LTEA_HepaRG_HSPA1A: Life Technologies and Expression Analysis (LTEA) Assay for Heat shock 70 kDa protein 1 (HSPA1A) using HepaRG (AID 2283502). Summed up:
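An oxidative-stress marker readout: HepaRG cells treated 48 h in duplicate with an eight-point series (highest 100 uM) had HSPA1A mRNA quantified by TaqMan qRT-PCR. Activity was fitted in both directions using 0.5% DMSO as baseline.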

Read-out in test [14]: Hypoxia-inducible factor 1-alpha (Homo sapiens) (UniProt Q16665)
Description: LTEA_HepaRG_HIF1A: Life Technologies and Expression Analysis (LTEA) Assay for Hypoxia-inducible factor 1 (HIF1A) Trancription factor using HepaRG (AID 2283503). Summed up: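 Gain- or loss-of-signal HIF1A mRNA changes are fitted against a DMSO baseline. HepaRG cultures receive eight concentrations, highest 100 uM, for 48 h in serum-free induction medium with 0.5% DMSO.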

Read-out in test [15]: 3-Hydroxy-3-Methylglutaryl-CoA Synthase 2 (HMGCS2), HMGCS2 (gene 3158)
Description: LTEA_HepaRG_HMGCS2: Life Technologies and Expression Analysis (LTEA) Assay for 3-Hydroxy-3-Methylglutaryl-CoA Synthase 2 (HMGCS2) using HepaRG (AID 2283504). A digest of the protocol: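 qRT-PCR read-out of HMGCS2 transcript, normalised to three housekeeping genes, in HepaRG cells after 48 h chemical exposure. Eight-point curves from 100 uM, half-log dilutions, 0.5% DMSO vehicle; gain or loss fitted relative to DMSO baseline.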

Read-out in test [16]: Insulin Like Growth Factor 1 (IGF1), IGF1 (gene 3479)
Description: LTEA_HepaRG_IGF1: Life Technologies and Expression Analysis (LTEA) Assay for Insulin Like Growth Factor 1 (IGF1) using HepaRG (AID 2283506). A digest of the protocol: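 Endpoint: IGF1 mRNA change by qRT-PCR, housekeeping-normalized, fitted bidirectionally relative to 0.5% DMSO vehicle. Human HepaRG cells were treated 48 h in serum-free induction medium, eight half-log concentrations topping at 100 uM.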

Read-out in test [17]: Intercellular Adhesion Molecule 1 (ICAM1), ICAM1 (gene 3383)
In words: LTEA_HepaRG_ICAM1: Life Technologies and Expression Analysis (LTEA) Assay for Intercellular Adhesion Molecule 1 (ICAM1) using HepaRG (AID 2283507). Summed up: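 HepaRG, 48 h exposure, 8-pt half-log series from 100 uM, 0.5% DMSO vehicle, duplicates. Readout: TaqMan qRT-PCR mRNA, housekeeping-normalized (ACTB/GAPDH/POLR2A). Bidirectional curve fit vs DMSO baseline.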

Sequence of Hypoxia-inducible factor 1-alpha (Homo sapiens) (Q16665 whole entry, looked up): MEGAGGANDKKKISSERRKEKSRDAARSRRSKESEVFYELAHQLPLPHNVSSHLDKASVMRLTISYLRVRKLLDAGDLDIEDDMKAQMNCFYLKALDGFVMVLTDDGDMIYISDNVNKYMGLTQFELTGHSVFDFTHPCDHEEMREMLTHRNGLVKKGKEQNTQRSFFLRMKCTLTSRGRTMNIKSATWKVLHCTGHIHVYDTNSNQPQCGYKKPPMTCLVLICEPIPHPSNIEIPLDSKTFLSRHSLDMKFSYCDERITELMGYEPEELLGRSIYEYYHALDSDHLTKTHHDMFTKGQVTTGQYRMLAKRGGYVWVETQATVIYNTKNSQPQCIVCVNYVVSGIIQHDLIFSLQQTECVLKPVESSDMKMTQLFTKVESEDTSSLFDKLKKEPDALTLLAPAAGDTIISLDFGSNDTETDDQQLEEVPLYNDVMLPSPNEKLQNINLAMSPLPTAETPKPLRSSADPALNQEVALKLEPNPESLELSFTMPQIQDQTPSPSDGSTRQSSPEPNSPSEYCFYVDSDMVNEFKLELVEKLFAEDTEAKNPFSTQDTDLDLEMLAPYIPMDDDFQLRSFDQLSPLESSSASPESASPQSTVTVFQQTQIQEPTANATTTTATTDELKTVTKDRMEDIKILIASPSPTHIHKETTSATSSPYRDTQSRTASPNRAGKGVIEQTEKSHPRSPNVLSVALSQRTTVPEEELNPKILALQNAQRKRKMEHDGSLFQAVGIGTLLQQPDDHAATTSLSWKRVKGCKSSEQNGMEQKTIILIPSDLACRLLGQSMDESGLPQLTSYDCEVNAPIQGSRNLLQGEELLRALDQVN
Sequence of Cytochrome P450 3A7 (Homo sapiens) (P24462 whole entry, looked up): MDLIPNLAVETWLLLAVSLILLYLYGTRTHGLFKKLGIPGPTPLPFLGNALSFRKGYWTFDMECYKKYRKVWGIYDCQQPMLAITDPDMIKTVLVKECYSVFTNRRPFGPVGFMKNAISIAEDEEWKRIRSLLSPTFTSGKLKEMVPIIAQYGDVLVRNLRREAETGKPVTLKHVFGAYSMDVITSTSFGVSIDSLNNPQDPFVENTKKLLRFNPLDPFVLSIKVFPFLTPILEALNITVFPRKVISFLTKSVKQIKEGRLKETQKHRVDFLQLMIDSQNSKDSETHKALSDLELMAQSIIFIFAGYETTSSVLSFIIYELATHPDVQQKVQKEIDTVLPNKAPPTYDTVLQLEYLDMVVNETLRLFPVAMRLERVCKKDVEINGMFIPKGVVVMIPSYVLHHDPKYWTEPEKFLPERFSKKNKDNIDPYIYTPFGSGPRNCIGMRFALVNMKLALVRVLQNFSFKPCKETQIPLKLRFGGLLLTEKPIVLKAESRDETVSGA

By AC50 is commonly meant the concentration at which the activity in the assay is half-maximal. `Cc1cccc(C)c1N`: the result (in [1]; in test [2]; in test [3]; in [5]; with CYP3A5 (gene 1577); in test [6]) was inactive. Further, the call in [7], in test [8], in [9], in test [10], in test [11] and in test [12] was inactive. The call in test [13], in test [14], in test [15], in [16] and in test [17] was inactive. For the same compound, in [4], the AC50 was 0.364 µM (active).
Take `C1CC2OC2CC1C1CO1` (configuration not stated): the compound was called inactive (in test [1]; in test [2]; in test [3]; in [4]; in test [5]; in the test with CYP3A5 (gene 1577)). Further, the compound was called inactive in test [6], in test [7], in test [8], in [9], in test [10] and in test [11]. Also, the outcome in test [12], in test [13], in test [14], in test [15], in test [16] and in test [17] was inactive.
For `CO/C=C(/C(=O)OC)c1ccccc1COc1cccc(C(F)(F)F)n1`, the AC50 is 8.83 µM (active) in test [1]; 50 µM (active) in test [2]; 5.1 µM (active) in [4]; 3.4 µM (active) in test [5]; 12.1 µM (active) with CYP3A5 (gene 1577); 5.35 µM (active) in [6]. Further, the AC50 was 5.06 µM (active) in test [7]; 8.85 µM (active) in test [8]; 9.29 µM (active) in test [9]; 6.56 µM (active) in [11]; 8.95 µM (active) in test [12]; 32 µM (active) in test [14]. The results for the AC50 in test [15], in test [16] and in [17] were 6.85 µM (active), 5.31 µM (active) and 8.33 µM (active), respectively. Moreover, the compound was classed as inactive in [3], in [10] and in [13].
For `CCCCCCCCCC[N+](C)(C)CCCCCCCCCC`, the AC50 was 74 µM (active) in [1]; 94.6 µM (active) in test [3]; 80.9 µM (active) in [4]; 25.5 µM (active) in test [7]; 74.5 µM (active) in test [9]; 83.7 µM (active) in test [10]. Moreover, the AC50 in [11] is 83.7 µM (active); in test [14] it was 82.7 µM (active); in test [15], 77.4 µM (active); in [16], 67.7 µM (active); in [17], 94.5 µM (active). The result (in test [2]; in test [5]; in the test with CYP3A5 (gene 1577); in test [6]; in test [8]; in test [12]) was inactive. The call in test [13] was inactive.
